Measurements published in the supplement of paper PMC10849652.
About 8,800 targets were measured; listed, in parts, are those with a hit and a random draw of the rest. About 0.5% of all pairs of compound and target were hits. A number with no mark means an inactive call.

Assays:
Test in all cases: log2 fold change, soluble protein after heating vs DMSO (PISA); higher = thermal stabilisation; K562 lysate, 10 uM; active = over 0.2 and 3.5 SD of the protein, either way, in both replicates (recomputed)
[1] = compound: CCCS(=O)(=O)Nc1ccc(F)c(C(=O)c2c[nH]c3ncc(-c4ccc(Cl)cc4)cc23)c1F [vemurafenib]
Summary of the method: (§1)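 Thermal stability, expressed as log-two fold change relative to solvent controls, is given from duplicates. Crude K562 extract in PBS pH 7.4 with 1 mM MgCl2, at 1 mg/mL protein, was treated with 10 μM compound for 30 min and heated in aliquots for 3 min across 48°C-58°C. After pooling, adjustment to 0.5% NP-40 at 4°C and centrifugation at 21,000xg for 90 min, supernatant protein was measured by TMTpro 16plex LC-MS/MS with channel sums equalised.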

[2] = compound: CCCS(=O)(=O)Nc1ccc(F)c(C(=O)c2c[nH]c3ncc(Cl)cc23)c1F
Summary of the method: as §1

[3] = compound: CCN(CCCOc1ccc2c(Nc3cc(CC(=O)Nc4cccc(F)c4)[nH]n3)ncnc2c1)CCOP(=O)(O)O [barasertib]
Summary of the method: as §1

[4] = compound: CC[C@@H]1C(=O)N(C)c2cnc(Nc3ccc(C(=O)NC4CCN(C)CC4)cc3OC)nc2N1C1CCCC1
Summary of the method: as §1

[5] = compound: CC[C@@H]1C(=O)N(C)c2cnc(Nc3ccc(C(=O)N[C@H]4CC[C@H](N5CCN(CC6CC6)CC5)CC4)cc3OC)nc2N1C(C)C [volasertib]
Summary of the method: as §1

[6] = compound: CCn1c(C(=O)N(C2CC2)C2CC2)cc2c3c(ncn3C)c(Nc3cc(C)n(C)n3)nc21
Summary of the method: as §1

[7] = compound: CCn1cc(-c2ccnc3[nH]c(-c4cccc(CN(C)C)c4)cc23)c(-c2ccc(NC(=O)N(C)C)cc2)n1
Summary of the method: as §1

[8] = compound: CN1CCC(CNc2ccc3ncc(-c4cccc(OC(F)(F)F)c4)n3n2)CC1
Summary of the method: as §1

[9] = compound: CN1CCN(CCOc2cc(OC3CCOCC3)c3c(Nc4c(Cl)ccc5c4OCO5)ncnc3c2)CC1 [saracatinib]
Summary of the method: as §1

[10] = compound: CN1CCN(c2nc(C3=C(c4c[nH]c5ccccc45)C(=O)NC3=O)c3ccccc3n2)CC1 [sotrastaurin]
Summary of the method: as §1

Chain of UniProt P55263 (P55263 whole entry, looked up): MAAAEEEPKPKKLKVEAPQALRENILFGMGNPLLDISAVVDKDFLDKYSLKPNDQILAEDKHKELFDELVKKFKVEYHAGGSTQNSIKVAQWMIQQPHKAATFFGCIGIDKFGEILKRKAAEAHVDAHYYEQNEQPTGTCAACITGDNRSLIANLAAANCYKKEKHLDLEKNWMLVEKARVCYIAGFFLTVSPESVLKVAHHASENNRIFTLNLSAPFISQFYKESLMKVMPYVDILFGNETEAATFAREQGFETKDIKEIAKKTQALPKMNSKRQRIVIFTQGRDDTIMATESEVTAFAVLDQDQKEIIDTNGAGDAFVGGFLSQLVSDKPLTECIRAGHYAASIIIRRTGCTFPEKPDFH
Chain of UniProt Q9UHB7 (Q9UHB7 whole entry, looked up): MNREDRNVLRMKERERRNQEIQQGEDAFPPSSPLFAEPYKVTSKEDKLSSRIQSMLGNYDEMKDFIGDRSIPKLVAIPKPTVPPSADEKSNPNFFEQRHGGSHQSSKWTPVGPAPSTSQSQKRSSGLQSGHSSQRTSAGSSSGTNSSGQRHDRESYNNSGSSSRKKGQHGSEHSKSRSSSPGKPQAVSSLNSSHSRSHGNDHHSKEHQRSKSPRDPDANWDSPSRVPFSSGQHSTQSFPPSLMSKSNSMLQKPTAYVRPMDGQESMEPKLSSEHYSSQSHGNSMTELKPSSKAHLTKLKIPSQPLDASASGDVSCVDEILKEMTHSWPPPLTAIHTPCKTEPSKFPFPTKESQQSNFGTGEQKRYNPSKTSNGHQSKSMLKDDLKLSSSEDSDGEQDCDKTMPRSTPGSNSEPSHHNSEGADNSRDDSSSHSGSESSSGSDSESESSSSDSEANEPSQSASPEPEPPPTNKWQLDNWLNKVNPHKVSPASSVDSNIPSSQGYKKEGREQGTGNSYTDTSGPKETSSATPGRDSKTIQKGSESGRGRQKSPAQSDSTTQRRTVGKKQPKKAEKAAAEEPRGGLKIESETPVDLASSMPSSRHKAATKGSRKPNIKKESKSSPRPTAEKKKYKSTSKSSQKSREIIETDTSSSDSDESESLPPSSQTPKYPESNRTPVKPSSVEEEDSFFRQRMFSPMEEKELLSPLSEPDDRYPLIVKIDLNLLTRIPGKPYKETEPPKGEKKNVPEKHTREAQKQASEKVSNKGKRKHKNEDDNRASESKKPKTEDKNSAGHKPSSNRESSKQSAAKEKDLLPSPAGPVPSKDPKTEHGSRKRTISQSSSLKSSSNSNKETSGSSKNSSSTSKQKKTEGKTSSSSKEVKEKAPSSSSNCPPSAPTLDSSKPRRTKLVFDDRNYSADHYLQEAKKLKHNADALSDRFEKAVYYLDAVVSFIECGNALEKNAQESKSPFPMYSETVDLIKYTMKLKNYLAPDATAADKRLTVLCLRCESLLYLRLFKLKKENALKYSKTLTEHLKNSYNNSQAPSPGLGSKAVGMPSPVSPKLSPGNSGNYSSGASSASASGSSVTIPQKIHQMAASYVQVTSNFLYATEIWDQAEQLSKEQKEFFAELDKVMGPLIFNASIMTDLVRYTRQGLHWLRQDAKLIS
Chain of UniProt Q9NWB6 (Q9NWB6 whole entry, looked up): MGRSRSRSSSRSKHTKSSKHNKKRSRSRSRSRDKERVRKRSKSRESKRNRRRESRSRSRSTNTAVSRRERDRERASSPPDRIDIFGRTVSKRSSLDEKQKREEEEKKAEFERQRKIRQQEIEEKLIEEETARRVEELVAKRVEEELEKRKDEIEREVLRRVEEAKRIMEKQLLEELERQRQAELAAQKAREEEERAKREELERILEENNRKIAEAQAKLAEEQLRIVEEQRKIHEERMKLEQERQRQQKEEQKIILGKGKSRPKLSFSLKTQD
Chain of UniProt P52895 (P52895 whole entry, looked up): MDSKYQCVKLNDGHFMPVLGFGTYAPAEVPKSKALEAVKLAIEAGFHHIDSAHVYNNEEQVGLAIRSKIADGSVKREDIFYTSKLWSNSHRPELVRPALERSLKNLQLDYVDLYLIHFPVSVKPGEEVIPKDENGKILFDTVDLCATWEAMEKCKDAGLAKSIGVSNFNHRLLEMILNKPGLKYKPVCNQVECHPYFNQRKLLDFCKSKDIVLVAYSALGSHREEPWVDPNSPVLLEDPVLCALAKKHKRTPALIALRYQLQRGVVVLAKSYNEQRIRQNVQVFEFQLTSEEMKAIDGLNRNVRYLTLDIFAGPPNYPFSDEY
Chain of UniProt Q15067 (Q15067 whole entry, looked up): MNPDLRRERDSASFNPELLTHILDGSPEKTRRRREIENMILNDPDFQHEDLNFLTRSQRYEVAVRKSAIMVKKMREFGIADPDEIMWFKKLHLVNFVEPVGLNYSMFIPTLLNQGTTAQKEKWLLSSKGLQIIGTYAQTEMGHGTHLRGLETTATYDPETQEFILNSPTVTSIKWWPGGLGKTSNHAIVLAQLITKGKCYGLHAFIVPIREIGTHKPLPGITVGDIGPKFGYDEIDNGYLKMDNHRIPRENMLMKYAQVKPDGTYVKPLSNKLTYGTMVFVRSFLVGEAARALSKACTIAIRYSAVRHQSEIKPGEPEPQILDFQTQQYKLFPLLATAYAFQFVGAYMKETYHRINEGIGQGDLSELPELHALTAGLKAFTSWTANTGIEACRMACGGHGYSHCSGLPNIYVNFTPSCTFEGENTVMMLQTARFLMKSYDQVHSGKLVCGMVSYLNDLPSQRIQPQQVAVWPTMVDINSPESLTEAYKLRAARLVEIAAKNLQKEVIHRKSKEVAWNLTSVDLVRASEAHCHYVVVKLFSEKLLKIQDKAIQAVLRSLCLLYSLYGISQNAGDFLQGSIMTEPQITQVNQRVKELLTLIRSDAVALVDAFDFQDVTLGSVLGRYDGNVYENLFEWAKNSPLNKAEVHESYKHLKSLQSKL
Chain of UniProt Q8NFV4 (Q8NFV4 whole entry, looked up): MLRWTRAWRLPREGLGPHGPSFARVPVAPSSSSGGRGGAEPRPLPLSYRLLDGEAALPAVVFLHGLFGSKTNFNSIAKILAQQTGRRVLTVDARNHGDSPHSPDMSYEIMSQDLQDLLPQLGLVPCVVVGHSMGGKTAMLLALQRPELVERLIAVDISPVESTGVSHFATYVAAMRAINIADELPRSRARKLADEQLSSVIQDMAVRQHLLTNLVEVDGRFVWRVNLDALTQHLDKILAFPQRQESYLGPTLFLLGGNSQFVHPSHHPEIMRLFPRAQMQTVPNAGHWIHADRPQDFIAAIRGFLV
Chain of UniProt P07355 (P07355 whole entry, looked up): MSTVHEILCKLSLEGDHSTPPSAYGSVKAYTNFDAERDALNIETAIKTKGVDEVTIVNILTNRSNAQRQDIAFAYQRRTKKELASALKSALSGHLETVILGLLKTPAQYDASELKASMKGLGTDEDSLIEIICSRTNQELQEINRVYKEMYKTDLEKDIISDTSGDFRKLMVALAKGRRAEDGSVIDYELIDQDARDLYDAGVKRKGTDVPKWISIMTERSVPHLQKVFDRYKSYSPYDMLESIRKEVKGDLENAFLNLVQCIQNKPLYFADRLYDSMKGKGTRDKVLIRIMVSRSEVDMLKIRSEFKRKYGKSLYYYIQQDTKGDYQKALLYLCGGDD
Chain of UniProt Q12904 (Q12904 whole entry, looked up): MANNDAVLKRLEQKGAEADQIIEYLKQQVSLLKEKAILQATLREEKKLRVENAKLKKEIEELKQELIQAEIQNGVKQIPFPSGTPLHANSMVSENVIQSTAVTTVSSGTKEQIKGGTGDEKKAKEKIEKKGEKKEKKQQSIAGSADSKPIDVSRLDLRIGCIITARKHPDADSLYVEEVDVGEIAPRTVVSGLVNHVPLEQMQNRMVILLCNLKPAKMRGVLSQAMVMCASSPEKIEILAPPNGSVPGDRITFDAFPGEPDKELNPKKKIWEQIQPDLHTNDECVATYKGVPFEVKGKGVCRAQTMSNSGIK
Chain of UniProt P35611 (P35611 whole entry, looked up): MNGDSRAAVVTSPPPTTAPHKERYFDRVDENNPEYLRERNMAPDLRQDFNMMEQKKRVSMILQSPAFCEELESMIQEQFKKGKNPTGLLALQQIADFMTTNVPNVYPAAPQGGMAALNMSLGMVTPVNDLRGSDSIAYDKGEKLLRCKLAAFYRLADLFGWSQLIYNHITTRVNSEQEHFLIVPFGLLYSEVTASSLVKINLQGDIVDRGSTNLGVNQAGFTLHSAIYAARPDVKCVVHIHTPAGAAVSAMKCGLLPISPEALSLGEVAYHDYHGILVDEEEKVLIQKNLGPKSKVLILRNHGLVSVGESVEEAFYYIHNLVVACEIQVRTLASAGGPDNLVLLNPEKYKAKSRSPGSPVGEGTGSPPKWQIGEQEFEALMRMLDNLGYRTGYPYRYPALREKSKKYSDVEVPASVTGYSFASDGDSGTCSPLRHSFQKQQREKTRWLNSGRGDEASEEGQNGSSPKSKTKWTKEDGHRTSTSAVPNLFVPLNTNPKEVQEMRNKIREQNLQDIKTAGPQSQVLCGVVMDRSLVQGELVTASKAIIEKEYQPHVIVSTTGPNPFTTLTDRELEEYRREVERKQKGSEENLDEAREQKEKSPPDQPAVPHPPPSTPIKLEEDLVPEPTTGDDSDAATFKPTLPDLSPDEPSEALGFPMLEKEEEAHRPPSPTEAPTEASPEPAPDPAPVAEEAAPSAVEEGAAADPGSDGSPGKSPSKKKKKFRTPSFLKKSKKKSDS
Chain of UniProt Q9BTT0 (Q9BTT0 whole entry, looked up): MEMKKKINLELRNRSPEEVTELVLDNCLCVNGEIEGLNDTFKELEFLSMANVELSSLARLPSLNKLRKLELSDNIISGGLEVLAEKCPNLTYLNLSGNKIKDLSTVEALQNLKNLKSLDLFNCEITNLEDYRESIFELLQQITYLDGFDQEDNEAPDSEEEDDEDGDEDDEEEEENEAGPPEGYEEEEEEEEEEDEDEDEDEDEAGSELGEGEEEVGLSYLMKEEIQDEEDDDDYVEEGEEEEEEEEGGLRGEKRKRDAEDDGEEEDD
Chain of UniProt P27144 (P27144 whole entry, looked up): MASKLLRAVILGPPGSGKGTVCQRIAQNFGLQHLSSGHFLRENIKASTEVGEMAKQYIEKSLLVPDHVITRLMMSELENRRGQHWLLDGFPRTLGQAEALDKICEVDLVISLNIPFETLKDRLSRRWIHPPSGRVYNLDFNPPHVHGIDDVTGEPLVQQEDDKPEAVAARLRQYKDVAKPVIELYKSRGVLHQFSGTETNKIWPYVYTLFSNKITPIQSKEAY

Row | Target | log2 fold change [1] | log2 fold change [2] | log2 fold change [3] | log2 fold change [4] | log2 fold change [5] | log2 fold change [6] | log2 fold change [7] | log2 fold change [8] | log2 fold change [9] | log2 fold change [10]
1 | AKR1C2 (UniProt P52895) | 0.001 | 0.018 | -0.008 | 0.008 | -0.018 | -0.043 | -0.369 (active) | 0.148 | 0.062 | 0.006
2 | ARGLU1 (UniProt Q9NWB6) | -0.013 | 0.027 | -0.043 | 0.001 | 0.027 | -0.035 | 0.073 | -0.02 | 0.047 | -0.019
3 | AK4 (UniProt P27144) | -0.068 | 0.018 | 0.11 | -0.057 | -0.024 | 0.023 | -0.036 | -0.002 | -0.016 | 0.05
4 | ADD1 isoform 3 (UniProt P35611) | -0.025 | -0.002 | -0.001 | 0.036 | 0.007 | -0.002 | -0.013 | 0.054 | 0.002 | 0
5 | ACSL4 (UniProt O60488) | 0.061 | -0.007 | -0.006 | -0.029 | -0.001 | 0.036 | 0.008 | -0.02 | 0.047 | 0.043
6 | ANXA2 isoform 2 (UniProt P07355) | -0.03 | -0.004 | -0.021 | 0 | 0.017 | 0.033 | -0.003 | -0.02 | 0.013 | -0.012
7 | AIMP1 isoform 2 (UniProt Q12904) | 0.001 | 0.018 | 0.015 | -0.036 | -0.057 | 0.025 | -0.024 | -0.081 | 0.023 | -0.001
8 | ARL8A (UniProt Q96BM9) | -0.029 | -0.26 | -0.026 | -0.001 | -0.037 | -0.03 | 0.558 (active) | -0.199 | 0.03 | 0.022
9 | AKAP8 (UniProt O43823) | 0.006 | 0.044 | 0.056 | -0.009 | -0.03 | -0.013 | -0.056 | 0.044 | 0.075 | 0.008
10 | ACOX1 isoform 2 (UniProt Q15067) | 0.017 | 0.003 | -0.029 | 0.015 | 0.053 | -0.026 | -0.038 | 0.1 | -0.014 | 0.004
11 | APAF1 (UniProt O14727) | -0.014 | -0.012 | 0.073 | -0.087 | -0.056 | 0.001 | 0.115 | -0.012 | -0.028 | 0.015
12 | ARAF (UniProt P10398) | 0.411 (active) | 0.058 | 0.015 | -0.069 | -0.038 | -0.015 | 0.042 | 0 | 0.005 | 0.002
13 | APOBEC3C (UniProt Q9NRW3) | -0.027 | 0.021 | -0.006 | 0.075 | -0.014 | -0.081 | -0.038 | 0.034 | 0.018 | 0.114
14 | ADK (UniProt P55263) | -0.052 | -0.036 | -0.054 | 0.458 (active) | 0.437 (active) | -0.027 | 0.044 | 0.155 | 0.043 | 0.343
15 | AGTPBP1 (UniProt Q9UPW5) | 0.151 | 0.075 | -0.223 | 0.036 | -0.089 | -0.013 | 0.013 | -0.409 (active) | 0.108 | -0.126
16 | ALDH1B1 (UniProt P30837) | 0.008 | 0.017 | -0.022 | 0.029 | -0.013 | -0.062 | -0.015 | 0.108 | 0.011 | 0.022
17 | AFF4 (UniProt Q9UHB7) | 0.157 | -0.012 | -0.072 | 0.001 | -0.019 | 0.023 | -0.133 | -0.04 | -0.009 | 0.002
18 | ANP32E (UniProt Q9BTT0) | -0.012 | 0.004 | -0.064 | 0.059 | -0.001 | -0.011 | -0.058 | 0.024 | 0.028 | -0.023
19 | AARS2 (UniProt Q5JTZ9) | 0.041 | -0.052 | 0.029 | -0.055 | -0.037 | 0.027 | 0.027 | -0.053 | 0.003 | 0.031
20 | ARL15 (UniProt Q9NXU5) | -0.057 | -0.019 | 0.002 | -0.082 | -0.009 | 0.035 | 0.765 (active) | -0.119 | -0.01 | 0.049
21 | AP4B1 (UniProt Q9Y6B7) | 0.026 | 0.087 | 0.028 | -0.01 | -0.009 | 0.011 | -0.035 | 0.02 | 0.042 | -0.027
22 | ACIN1 isoform 5 (UniProt Q9UKV3) | 0.014 | 0.024 | 0.009 | -0.016 | 0 | -0.018 | 0.067 | -0.01 | 0.006 | 0.014
23 | ABHD11 (UniProt Q8NFV4) | 0.062 | -0.051 | 0.093 | -0.029 | -0.082 | 0.028 | -0.109 | 0.024 | -0.026 | -0.016
24 | AMD1 (UniProt P17707) | 0.096 | -0.01 | 0.064 | 0.036 | -0.014 | 0.117 | -0.129 | 0.127 | 0.013 | -0.002
25 | AP3D1 isoform 5 (UniProt O14617) | -0.001 | -0.002 | 0.036 | -0.004 | 0 | 0.002 | -0.08 | 0.034 | 0.001 | 0.013
26 | AHCYL1 (UniProt O43865) | 0.018 | 0.021 | -0.001 | 0.001 | -0.073 | -0.021 | -0.055 | -0.012 | -0.021 | 0.006
27 | AKAP11 (UniProt Q9UKA4) | -0.272 | -0.029 | 0.082 | 0.051 | 0.038 | -0.055 | 0.044 | -0.024 | 0.028 | -0.103
28 | ABCD3 (UniProt P28288) | 0.078 | 0.058 | 0.053 | -0.077 | -0.029 | -0.07 | -0.054 | 0.044 | -0.071 | 0.073
